Data taken from PubChem BioAssay (NCATS).
Results filed as inconclusive are left out. Calls of active or inactive are those of the source. Calls come from the whole dose curve; as a rule, active = well fitted curve in the direction sought with a large enough effect; inconclusive = small, poorly fitted or top-dose-only effect, or another doubt; inactive = no such curve, though single readings can be large; an effect the other way counts as inactive or inconclusive.

What was measured:
[1] = Confirmatory screen GU Rhodamine qHTS for Zika virus inhibitors qHTS (AID 1347157); note: nearly all actives have a fitted effect of over 70% in size; note: potency is the fitted concentration of half-maximal effect
Outline: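 In dose–response format, inhibition of unlinked protease (25 nM) was measured with 1.5 microM bis-peptide Rhodamine110 substrate. Aprotinin served as the intraplate control.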

[2] = ZIKV-mCherry secondary qHTS for Zika virus inhibitors (AID 1347158); note: potency is the fitted concentration of half-maximal effect
Outline: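 After overnight seeding at 37 °C, Vero cells receive compound and then ZIKV-mCherry (MOI 1). Following 48-72 h infection, cells are fixed, counterstained with Hoechst, and imaged; percent infected cells is derived from an mCherry intensity cut-off of 450 RFU.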

[3] = tested on: Zika virus NS2B-NS3 protease (unlinked complex); assay: Primary screen GU Rhodamine qHTS for Zika virus inhibitors: Unlinked NS2B-NS3 protease assay (AID 1347159); note: nearly all actives have a fitted effect of over 60% in size; note: potency is the fitted concentration of half-maximal effect
Outline: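 Compounds, tested up to 114 microM, were incubated for 15 minutes with 25 nM unlinked NS2B-NS3 protease at pH 8.0. Cleavage of 1.5 microM Rhodamine110 substrate was then followed by fluorescence for 15 minutes.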

[4] = tested on: Zika virus NS2B-NS3 protease (linked construct); assay: Primary screen NINDS Rhodamine qHTS for Zika virus inhibitors (AID 1347160); note: nearly all actives have a fitted effect of over 55% in size; note: potency is the fitted concentration of half-maximal effect
Outline: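 Percent inhibition, normalized to uninhibited and enzyme-free controls, is fitted to a 4-parameter Hill equation. Fluorescence change comes from a 15-min cleavage of 1.5 microM bis-peptide Rhodamine110 substrate by 25 nM linked NS2B-NS3 at room temperature.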

[5] = Confirmatory screen NINDS Rhodamine qHTS for Zika virus inhibitors (AID 1347161); note: nearly all actives have a fitted effect of over 60% in size; note: potency is the fitted concentration of half-maximal effect
Outline: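 In 10 mM Tris-HCl pH 8.0 containing 0.01% Tween 20, linked NS2B-NS3 protease (25 nM final) is exposed to test compounds for 15 min. Cleavage of 1.5 microM Rhodamine110 substrate is tracked by fluorescence over 15 min.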

[6] = tested on: Zika virus NS2B-NS3 protease (linked); assay: 384 well plate NINDS AMC confirmatory qHTS for Zika virus inhibitors (AID 1347163); note: nearly all actives have a fitted effect of over 50% in size; note: potency is the fitted concentration of half-maximal effect
Outline: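 Linked protease 5/30/60 nM final; cpds up to 1 mM final, ~15 min preinc. Substrate Ac-VKTGKR-AMC 30 microM final. RT, dark, 25 min; FI ex 355/em 460; normalized to no-enzyme/no-inhibitor ctrls.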

[7] = tested on: Zika virus NS2B-NS3 protease (linked construct); assay: 384 well plate NINDS Rhodamine confirmatory qHTS for Zika virus inhibitors (AID 1347164);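 note: fluorescence from protease cleavage of Ac-LKRR-rhodamine 110 substrate; nearly all actives have a fitted effect of over 65% in size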; note: potency is the fitted concentration of half-maximal effect
Outline: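 Linked NS2B-NS3 protease (final 5, 30 or 60 nM) preincubated ~15 minutes with compounds, then 10 microM Ac-LKRR-Rhodamine 110 added. Fluorescence (485/538 nm) read after 25 minutes at room temperature, normalized to no-enzyme and no-inhibitor controls.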

[8] = Vero cells viability qHTS for Zika virus inhibitors (AID 1347167)
Outline: (§1)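 Compounds were tested in concentration series on cells grown in DMEM containing 4% FBS. After 24 to 48 hours, cellular ATP was measured by luminescence with CellTiter Glo.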

[9] = HepG2 cells viability qHTS for Zika virus inhibitors (AID 1347168)
Outline: as §1

[10] = Tertiary RLuc qRT-PCR qHTS assay for Zika virus inhibitors (AID 1347169); note: nearly all actives have a fitted effect of over 55% in size; note: potency is the fitted concentration of half-maximal effect
Outline: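 Vero cells (1,000/well) infected with recombinant ZIKV-RLuc (Cambodian) at MOI 1-2 after compound addition, 48-72 hrs at 37 degrees C. Live-cell Renilla luciferase substrate added; luminescence read after 1-1.5 hrs.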

[11] = tested on: Zika virus NS2B-NS3 protease (unlinked); assay: Optimization of GU AMC qHTS for Zika virus inhibitors: Unlinked NS2B-NS3 protease assay (AID 1347151); note: series mostly up to about 52 µM; nearly all actives have a fitted effect of over 80% in size
Outline: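 Noncovalent NS2B hydrophilic domain–NS3 protease complex (25 nM final) in 10 mM Tris-HCl pH 8.0, 0.01% Tween 20; AMC substrate, room temperature 15 min (~20% conversion); fluorescence change normalized, 4-parameter Hill fit.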

[12] = tested on: Zika virus NS2B-NS3 protease (linked construct); assay: Confirmatory screen NINDS AMC qHTS for Zika virus inhibitors (AID 1347152); note: nearly all actives have a fitted effect of over 70% in size; note: potency is the fitted concentration of half-maximal effect
Outline: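 Linked NS2B-NS3 protease, 1 nM, in 10 mM Tris-HCl pH 8.0, 0.01% Tween 20; compounds preincubated 15 min at room temperature. Nle-KRR-AMC 10 microM (Km 18.3 µM); 15-min fluorescence change (340/450 nm) fitted to 4-parameter Hill.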

[13] = tested on: Zika virus NS2B-NS3 protease (unlinked complex); assay: Confirmatory screen GU AMC qHTS for Zika virus inhibitors (AID 1347153); note: potency is the fitted concentration of half-maximal effect; nearly all actives have a fitted effect of over 70% in size
Outline: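 Unlinked enzyme 25 nM, Tris pH 8.0/0.01% Tween 20; cpd 15 min RT, dark; + AMC substrate 10 µM (Km 18.3 µM); 340/450 nm read at t0 and 15 min; % inhibition → 4-param fit.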

[14] = tested on: Zika virus NS2B-NS3 protease; assay: Primary screen GU AMC qHTS for Zika virus inhibitors (AID 1347154); note: nearly all actives have a fitted effect of over 70% in size; note: potency is the fitted concentration of half-maximal effect
Outline: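 Fluorogenic AMC-substrate cleavage by noncovalent NS2B-NS3 protease complex (25 nM, pH 8.0 Tris buffer with Tween 20) followed for 15 minutes at room temperature (~20% conversion). Percent inhibition from ex340/em450 signal change, fitted by 4-parameter Hill equation.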

Measured: Potency

COc1ccc(Cl)c(Nc2nc3ccccc3nc2NS(=O)(=O)c2cccc(NC(=O)C(C)(C)N)c2)c1
inactive: [8] | [9]
active: [1] 5.55 µM | [2] 15.8 µM | [3] 7.94 µM | [4] 5.01 µM | [5] 5.55 µM | [6] 2.51 µM | [7] 3.98 µM | [10] 14.7 µM

CC1(C)CC2=C3C=CC4C5(C)CCC(O)C(C)(C)C5CCC4(C)C3(C)CCC2(C)C(O)C1 (stereo not given)
inactive: [2] | [8] | [9]
active: [1] 13.6 µM | [3] 15.8 µM | [4] 8.91 µM | [5] 10.8 µM

CC[C@]1(O)CC2CN(CCc3c([nH]c4ccccc34)[C@@](C(=O)OC)(c3cc4c(cc3OC)N(C)[C@H]3[C@@](O)(C(=O)OC)[C@H](OC(C)=O)[C@]5(CC)C=CCN6CC[C@]43[C@@H]65)C2)C1 (stereo not given in full)
inactive: [11] | [4]

CC1(C)CCC(C)(C)c2cc(C3(c4ccc(C(=O)O)cc4)OCCO3)ccc21
active: [12] 44.1 µM | [13] 39.3 µM | [1] 12.4 µM | [3] 10 µM | [4] 5.62 µM | [5] 7.84 µM
inactive: [6] | [8] | [9]

O=C(N/N=C/c1ccc(O)c(O)c1)c1cc2ccccc2cc1O
active: [1] 2.32 µM | [4] 5.01 µM | [5] 6.55 µM | [6] 50.1 µM | [7] 0.447 µM | [10] 6.18 µM
inactive: [12] | [8] | [9]

COc1c2c(c(CO)c3c1C(=O)OC3)OC1(C)CCC3(O)C(C)(C)OC(=O)CCC3(C)C1C2 (stereo not given)
inactive: [3]

CC(=O)O[C@H]1C(=O)[C@@]2(C)[C@H]([C@H](OC(=O)c3ccccc3)[C@]3(O)C[C@H](OC(=O)[C@H](O)[C@@H](NC(=O)c4ccccc4)c4ccccc4)C(C)=C1C3(C)C)[C@]1(OC(C)=O)CO[C@@H]1C[C@@H]2O
inactive: [14] | [3] | [4]

C=CC/C=C\C/C=C\CCCCCCCc1cccc(O)c1C(=O)O
inactive: [7] | [8] | [9] | [10]
active: [12] 10.9 µM | [13] 6.85 µM | [1] 4.32 µM | [3] 8.91 µM | [4] 3.98 µM | [5] 2.73 µM | [6] 44.7 µM

Cc1ccc(NC(=O)Nc2cc(C(F)(F)F)ccc2F)cc1Nc1ccc2c(c1)NC(=O)/C2=C\c1ccc[nH]1
active: [3] 39.8 µM

COc1ccc(N2CCOCC2)c2sc(NC(=O)N3CCC(C)(O)CC3)nc12
inactive: [3]

O=S(=O)(c1ccccc1)c1cnc2c(N3CCNCC3)cccc2c1
inactive: [1] | [5] | [10]

COc1cc(C(=O)NC2CCN(C)CC2)c(F)cc1Nc1ncc2c(n1)N(C1CCCC1)CC(F)(F)C(=O)N2C
inactive: [3]

CCCCCCOc1cc2c(cc1N(C)c1ncc(C(=O)O)cn1)C(C)(C)CCC2(C)C
active: [12] 31.2 µM | [13] 35 µM | [1] 6.98 µM | [3] 3.98 µM | [4] 7.94 µM | [5] 4.41 µM | [6] 8.91 µM | [7] 3.16 µM | [10] 20.8 µM
inactive: [8] | [9]

COc1ccc(C(=O)n2c(C)c(Cc3cccc(O[C@@H](C)C(=O)O)c3)c3cc(OC(F)(F)F)ccc32)cc1
active: [12] 17.5 µM | [13] 22.1 µM | [1] 2.78 µM | [3] 3.16 µM | [5] 1.11 µM | [6] 12.6 µM
inactive: [7] | [8] | [9]

CC(C)c1cccc2c(-c3ccccc3)cc(-c3ccc(-c4ccc(C(=O)O)cc4)[nH]3)nc12
inactive: [6] | [7] | [8] | [9]
active: [12] 44.1 µM | [13] 49.4 µM | [1] 1.97 µM | [2] 7.08 µM | [3] 3.55 µM | [4] 7.08 µM | [5] 2.21 µM

O=C(O)c1ccccc1NCCc1ccccc1
active: [14] 31.6 µM

CC1(C)CC[C@]2(C(=O)O)CC[C@]3(C)C(=CCC4[C@@]5(C)C[C@@H](O)[C@H](O)C(C)(C)C5CC[C@]43C)C2C1 (stereo not given in full)
inactive: [8] | [9]
active: [1] 8.57 µM | [3] 14.1 µM | [4] 10 µM | [5] 6.07 µM | [6] 56.2 µM | [7] 6.31 µM | [10] 9.06 µM

CCC(C)/C=C(C)/C=C/c1cc2c(cn1)C(=O)C(C)(OC(C)=O)C(O)=C2Cl (stereo not given)
active: [3] 10 µM
